# In the library only some 6.8% were active in any assay of this set; here they are far more common.
# T cruzi growth-1 – T. cruzi proliferation inhibition; T. cruzi beta-gal in NIH3T3, GalScreen luminescence, 90 h; inhibition, % at 8.34 µM; 5.9% of 77,000 active;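 active = mean inhibition above about 93%, with at least 55% of replicates each passing it, limit read from the data, passing the limit was not always enough; inconclusive = only one of those two conditions holds; inactive = neither condition holds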
# Pf Dd2 inh – P. falciparum Dd2 growth inhibition. activity change, % at 10 µM. SYBR Green, 72 h; hits give low values. 2.3% of 94,000 active; in the data active = activity change below about -80%; inconclusive = no clear call, values can overlap the other calls
# C diff HTS – inhibitors of Clostridium difficile growth; Clostridium difficile clinical isolate growth, OD600, 24 h; hits give low values; growth activity, negative = inhibition, % at 16 µg/mL (by protocol); 0.25% of 86,000 active; AID 1259249;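 active = mean growth activity at or below -80% and every replicate also at or below -80%; inconclusive = mean at or below -80% but some replicate above -80%; inactive = mean growth activity above -80%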;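 also: 0% = DMSO wells and -100% = levofloxacin 16 µg/mL wells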
# T cruzi growth-2 – Trypanosoma cruzi proliferation inhibition | shares compounds with T cruzi growth-1 | T. cruzi beta-gal in NIH3T3, GalScreen luminescence, 90 h | inhibition, % at 8.35 µM | 72% of 5,600 active | AID 651739;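 active = mean replicate inhibition above about 95% and at least 55% of replicates individually reaching it, limit read from the data; inconclusive = only one of the two criteria is met; inactive = neither criterion is met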
# T cruzi growth-3 – Trypanosoma cruzi proliferation inhibition; T. cruzi beta-gal in NIH3T3, GalScreen luminescence, 90 h; AID 651740; shares compounds with T cruzi growth-1; inhibition, % at 2.09 µM; 21% of 5,600 active;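 active = mean inhibition above about 95%, with at least 55% of replicates also reaching it, limit read from the data; inconclusive = meets just one of the two conditions; inactive = meets neither condition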;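 also: plate controls were neutral control median for no effect and positive control median for full effect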
# NIH3T3 tox – NIH/3T3 (mouse) viability loss; cytotoxicity (signal decrease), % at 8.35 µM; shares compounds with T cruzi growth-1; 14% of 5,600 active; NIH/3T3 viability, CellTiter-Glo ATP luminescence, 90 h;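 active = mean signal decrease across replicates above about 35% based on untreated-well scatter, with enough replicates individually passing, limit read from the data; inconclusive = no rule stated though some were filed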;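 also: 0% = median of neutral control wells and 100% = median of positive control wells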
# NIH3T3 tox 2 – cytotoxicity in mouse NIH/3T3 fibroblasts; NIH/3T3 viability, CellTiter-Glo ATP luminescence, 90 h; 56% of 5,600 active; AID 651744; shares compounds with T cruzi growth-1; inhibition, % at 24.9 µM;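 active = mean loss of cell viability signal at or above a set limit, and enough replicates individually reaching it; inconclusive = meets only the mean limit or only the replicate share; inactive = meets neither condition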;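 also: 0% = median of neutral control wells and 100% = median of positive control wells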
# Numbers without * were called inactive; ? = inconclusive; nt = no result shown; ! = not confirmed by another sample.
SMILES,T cruzi growth-1,Pf Dd2 inh,C diff HTS,T cruzi growth-2,T cruzi growth-3,NIH3T3 tox,NIH3T3 tox 2
Cc1noc(C)c1NC(=O)N(C)C[C@H]1Oc2ccc(NC(=O)NC3CCCCC3)cc2CC(=O)N([C@@H](C)CO)C[C@H]1C,31,5,3,nt,nt,nt,nt
C[C@@H]1CN([C@@H](C)CO)S(=O)(=O)c2ccc(-c3ccccc3F)cc2O[C@@H]1CN(C)S(C)(=O)=O,26,19,-5,nt,nt,nt,nt
C[C@@H]1CCCCO[C@@H](CN(C)C(=O)Nc2ccccc2)[C@H](C)CN([C@H](C)CO)C(=O)c2cc(NC(=O)Nc3ccccc3)ccc2O1,99*,-50,-2,108*,60,2,3
Cc1noc(C)c1S(=O)(=O)N(C)C[C@H]1Oc2c(cccc2N(C)C)C(=O)N([C@@H](C)CO)C[C@H]1C,-3,3,-1,nt,nt,nt,nt
COCC(=O)N(C)C[C@H]1Oc2ncc(C#Cc3ccc(F)cc3)cc2C(=O)N([C@H](C)CO)C[C@H]1C,0,-2,-2,nt,nt,nt,nt
CN(C)CC(=O)N1[C@H](C#N)[C@H](c2ccc(C#CC3CCCC3)cc2)[C@@H]1CO,75,-31,25,nt,nt,nt,nt
COCC(=O)NC[C@H]1[C@H](c2ccc(C3=CCCC3)cc2)[C@H](CO)N1C(C)=O,?,12,-7,-7,0,-21,-23
C[C@@H]1CN([C@H](C)CO)C(=O)c2cc(NC(=O)Nc3ccc(F)cc3)ccc2O[C@H]1CN(C)Cc1ccc(-c2ccccc2)cc1,48,9,2,nt,nt,nt,nt
COc1ccccc1S(=O)(=O)N(C)C[C@@H]1Oc2ncc(-c3ccc(C)cc3)cc2C(=O)N([C@@H](C)CO)C[C@H]1C,101*,-11,7,102*,65,28,55*
CCCC#Cc1ccc2c(c1)[C@@H]1[C@@H](CCN1S(=O)(=O)c1ccccc1F)[C@@H](CO)N2,nt,-64,-4,nt,nt,nt,nt
CCCN(C)C[C@H]1Oc2cc(C3=CCCCC3)ccc2S(=O)(=O)N([C@H](C)CO)C[C@@H]1C,nt,-26,nt,nt,nt,nt,nt
CCC(=O)N(C)C[C@H]1Oc2cc(C#Cc3ccncc3)ccc2S(=O)(=O)N([C@H](C)CO)C[C@H]1C,107*,-45,3,38,36,13,38*
COc1ccc(NC(=O)Nc2ccc3c(c2)C(=O)N([C@@H](C)CO)C[C@H](C)[C@H](CN(C)S(=O)(=O)c2ccc(C)cc2)OCCCC[C@H](C)O3)cc1,104*,-74,nt,111*,68,-9,-7
N#C[C@@H]1[C@@H](c2ccc(-c3cccc(F)c3)cc2)[C@H](CO)N1S(=O)(=O)c1cccc(F)c1,99*,-53,-12,102*,82,41*,107*
Cc1ccccc1S(=O)(=O)NCC[C@@H]1CC[C@@H](NC(=O)C2CC2)[C@@H](CO)O1,nt,-12,-2,nt,nt,nt,nt
COCC(=O)NC[C@@H]1[C@H](c2ccc(C3=CCCC3)cc2)[C@H](CO)N1C(C)=O,116*,-8,-2,96*,1,3,-9
CCCNC(=O)N1CC2(CCN(C)CC2)c2c(n(C)c3cc(OC)ccc23)[C@H]1CO,nt,-57,-2,nt,nt,nt,nt
CC(C)NC(=O)N(C)C[C@H]1OCCCC[C@@H](C)Oc2ccc(NC(=O)C3CCCCC3)cc2C(=O)N([C@H](C)CO)C[C@@H]1C,99*!,-5,-3,-43,-41,1,10
N#C[C@@H]1[C@@H](c2ccc(-c3ccc(F)cc3)cc2)[C@H](CO)N1C(=O)Cc1ccccc1,62,-19,3,nt,nt,nt,nt
C[C@@H]1CN([C@@H](C)CO)S(=O)(=O)c2ccc(-c3ccccc3F)cc2O[C@@H]1CN(C)Cc1cccnc1,101*,-42,-8,105*,82,69*,71*
C[C@@H]1CN([C@H](C)CO)C(=O)c2ccccc2-c2ccccc2CO[C@H]1CN(C)S(=O)(=O)c1ccc(Cl)cc1,50,-38,7,nt,nt,nt,nt
C[C@@H]1CCCCO[C@@H](CN(C)Cc2ccc(C(F)(F)F)cc2)[C@@H](C)CN([C@H](C)CO)C(=O)c2cc(NC(=O)CCCN(C)C)ccc2O1,-15,-38,-2,nt,nt,nt,nt
C[C@H](CO)N1C[C@H](C)[C@H](CN(C)Cc2ccc3c(c2)OCO3)Oc2ccc(NS(=O)(=O)c3ccccc3)cc2CC1=O,57,-37,-12,nt,nt,nt,nt
C[C@@H]1CN([C@@H](C)CO)C(=O)c2cc(C3=CCCC3)cnc2O[C@H]1CN(C)C(=O)c1ccc2c(c1)OCO2,nt,-6,-3,nt,nt,nt,nt
COc1ccc2c3c(n(C)c2c1)[C@@H](CO)N(Cc1nccs1)CC31CCN(C(C)=O)CC1,nt,-15,5,nt,nt,nt,nt
SMILES,T cruzi growth-1,Pf Dd2 inh,C diff HTS,T cruzi growth-2,T cruzi growth-3,NIH3T3 tox,NIH3T3 tox 2
C[C@H]1CN([C@@H](C)CO)C(=O)Cc2cc(N(C)C)ccc2O[C@@H]1CN(C)Cc1ccc(Oc2ccccc2)cc1,115*,-10,2,104*,48,-10,77*
COc1ccc(NC(=O)N(C)C[C@@H]2Oc3ncc(-c4cccc(C(F)(F)F)c4)cc3C(=O)N([C@H](C)CO)C[C@@H]2C)cc1,103*,-40,7,98*,60,19,46*
COc1ccccc1-c1ccc([C@@H]2[C@H](C#N)N(C(=O)C3CCC3)[C@H]2CO)cc1,15,12,7,nt,nt,nt,nt
C[C@@H]1CCCCO[C@H](CN(C)C(=O)Nc2ccc(C(F)(F)F)cc2)[C@@H](C)CN([C@H](C)CO)C(=O)c2cc(NC(=O)c3ccccc3)ccc2O1,54,-59,5,nt,nt,nt,nt
CC(C)C#Cc1ccc([C@@H]2[C@H]3CN(C(=O)c4ccc5c(c4)OCO5)CCCCN3[C@H]2CO)cc1,39,-8,5,nt,nt,nt,nt
C[C@@H]1CCCCO[C@@H](CN(C)S(=O)(=O)c2ccc(F)cc2)[C@H](C)CN([C@H](C)CO)C(=O)c2cc(NC(=O)C3CCCCC3)ccc2O1,101*,-72,-3,107*,65,13,-8
Cc1ccc(S(=O)(=O)N[C@H]2CC[C@@H](CCn3cc(C4CC4)nn3)O[C@@H]2CO)cc1,nt,8,-2,nt,nt,nt,nt
Cn1cnc(S(=O)(=O)N2CCCCN3[C@H](C2)[C@@H](c2ccc(C#CC4CC4)cc2)[C@@H]3CO)c1,53,21,-4,nt,nt,nt,nt

# Assay outcomes as filed in PubChem BioAssay.
